An excerpt weighted towards active compounds, which were near 2.4% of everything screened.
FEN1 inhibitor: qHTS Assay for the Inhibitors of Human Flap endonuclease 1 (FEN1). P39748. Recombinant FEN1 flap cleavage, fluorescence, 15 min. Potency, µM (highest dose often 114 µM), usual class: inhibitors. actives 0.35% (n = 390,000). AID 588795, 2011; note: nearly all actives have a fitted effect of over 65% in size
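Reaction started by adding substrate (50 nM final) to 10 nM enzyme after 15 min room-temperature compound preincubation. Reads at 0 and 15 min, with data normalized and fitted to a four-parameter Hill equation.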
Pol kappa inh: qHTS for Inhibitors of Polymerase Kappa. DNA polymerase kappa (Homo sapiens), Q9UBT6. purified Pol kappa, fluorescent DNA synthesis assay, 10 min. actives 0.53% (n = 400,000). Potency, µM (highest dose often 107 µM), most hits filed as inhibitors. AID 588579, 2011
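Here, compound and 10 nM enzyme are combined for 15 min at room temperature; adding 50 nM substrate (final) starts DNA synthesis, tracked by fluorescence at 0 and 10 min against buffer-only wells.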
Pol eta inh: qHTS for Inhibitors of Polymerase Eta | DNA polymerase eta (Homo sapiens), Q9Y253 | recombinant Pol eta, fluorescent DNA replication assay | Potency, µM (highest dose often 114 µM), actives largely listed as inhibitors | actives 1.2% (n = 390,000)
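Pol eta (10 nM) was preincubated with compounds for 15 min at room temperature, after which fluorescent replication substrate (50 nM final) was added to start the reaction. Fluorescence was read kinetically at 0 and 10 min.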
Pol beta inh-1: qHTS Assay for Inhibitors of DNA Polymerase Beta. P06746. Pol beta primer extension/strand displacement, fluorescence kinetic. Potency, µM (highest dose often 114 µM), hits mostly inhibitors. actives 1.3% (n = 340,000)
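Enzyme-only controls used 10 nM Pol beta; buffer lacking enzyme served as negative control. Compound preincubated 15 min, then 50 nM substrate added; 0 and 10 min reads at room temperature.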
WRN inhibitor: qHTS for Inhibitors of WRN Helicase | actives 0.46% (n = 360,000) | Potency, µM (highest dose often 114 µM), hits mostly inhibitors | WRN helicase unwinding, fluorescent forked duplex, kinetic; note: nearly all actives have a fitted effect of over 55% in size
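Kinetic red-fluorescence monitoring (525/598 nm) tracks WRN helicase activity after 100 nM fluorophore-quencher forked duplex and 2 mM ATP are added to 20 nM enzyme pretreated 15 min at room temperature with compound.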
POLI inh: qHTS for Inhibitors of Polymerase Iota | DNA polymerase iota (Homo sapiens), Q9UNA4 | Pol iota fluorescent replication assay, 10 min | Potency, µM (series often up to 115 µM), most hits filed as inhibitors | actives 1% (n = 390,000)
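Fluorescent replication assay read twice, at 0 min and 10 min after adding 50 nM (final) substrate. Enzyme (10 nM) and compounds were first incubated 15 min at room temperature; enzyme-free buffer wells were negative controls.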
Pol beta inh-2: Inhibitors of DNA Polymerase Beta: Hit validation | shares compounds with Pol beta inh-1 | actives 87% (n = 250) | AID 540280, 2011 | Pol beta primer extension/strand displacement, fluorescence kinetic | Potency, µM, most hits filed as inhibitors; calls by dose curve
Klenow counter: Inhibitors of DNA Polymerase Beta: Hit Validation in Klenow Fragment Assay; shares compounds with Pol beta inh-1; Klenow exo- polymerase counter-screen, fluorescent DNA substrate; activity change, negative = inhibition, % at 57.1 µM; 250 tested, under 10 active; AID 540300, 2011
HIV RT counter: Inhibitors of DNA Polymerase Beta: Hit Validation in HIV-RT Assay; AID 540301, 2011; activity % (negative = inhibition, positive = activation), % at 57.1 µM; HIV-1 RT polymerase activity, counter-screen; shares compounds with Pol beta inh-1; 250 tested, under 10 active
POLB inh gel: Inhibitors of DNA Polymerase Beta: Hit Validation in Radiolabeled Extension Assay; shares compounds with Pol beta inh-1; radiolabeled primer extension gel assay, phosphorimager; inhibition, % at 10 µM; actives 91% (n = 110); AID 540325, 2011;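 active = inhibition at 10 µM of 30% or more; inconclusive = no clear call, values can overlap the other calls; inactive = inhibition at 10 µM under 30%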
Of the large screens only hits and unclear results are named; the others gave an inactive call (follow-up assays come after a bar, where shown). Unless noted, calls come from the whole dose curve; as a rule, active = well fitted curve in the direction sought with a large enough effect; inconclusive = small, poorly fitted or top-dose-only effect, or another doubt; inactive = no such curve, though single readings can be large; an effect the other way counts as inactive or inconclusive.

CCC(C)NC(=O)CCC(=O)N1Cc2ccccc2Oc2ncccc21 (centres undefined)	none (no result: WRN inhibitor)
CCOC(=O)c1sc2nc3c(SCCC(=O)O)cc(C(=O)c4cc(OC)ccc4O)cn3c(=O)c2c1C	FEN1 inhibitor inconclusive, Pol eta inh 11µM, Pol beta inh-1 2.8µM, POLI inh inconclusive | Pol beta inh-2 6.3 | Klenow counter inactive | HIV RT counter inactive
Cc1cc(C)cc(NS(=O)(=O)c2ccc3[nH]cc(C(=O)NC4CCCCC4)c(=O)c3c2)c1	Pol beta inh-1 inconclusive (no result: WRN inhibitor)
CC(C)(C)n1ncc2c(=O)n(Cc3ccccc3SC(F)(F)F)cnc21	none (no result: Pol eta inh, Pol beta inh-1, WRN inhibitor)
CN(Cc1ccccc1)C(=O)Nc1ccc2c(c1)N(C)C(=O)c1ccccc1S2	none (no result: WRN inhibitor)
Cc1cccc(CCNC(=O)c2c[nH]c3ccc(S(=O)(=O)Nc4ccccc4F)cc3c2=O)c1	POLI inh inconclusive (no result: WRN inhibitor)
N#C/C(=C\c1ccc(OC(=O)c2ccc(Br)s2)cc1)c1nc2ccccc2[nH]1	Pol eta inh 5.6µM, Pol beta inh-1 2µM | Pol beta inh-2 8.9 | Klenow counter inactive | HIV RT counter inactive
C=CCc1cccc2cc(C(=O)Nc3ccc(F)cc3)c(=O)oc12	none
O=[N+]([O-])c1cc(CN2CCCC2)c2cccnc2c1O	FEN1 inhibitor 40µM, Pol kappa inh inconclusive, Pol eta inh 3.2µM, Pol beta inh-1 1.8µM, WRN inhibitor inconclusive, POLI inh inconclusive | Pol beta inh-2 2.8 | Klenow counter inactive | HIV RT counter inactive
N#Cc1ccc(/C=C2\CCCCn3c2nc2cc(C(=O)O)ccc2c3=O)cc1	Pol beta inh-1 inconclusive
O=C(OCC(=O)N1CCN(C(=O)c2ccco2)CC1)c1cc(-c2ccco2)nc2ccccc12	FEN1 inhibitor inconclusive, Pol kappa inh 25µM, Pol eta inh 32µM, Pol beta inh-1 3.2µM, WRN inhibitor 50µM, POLI inh 8.9µM | Pol beta inh-2 3.5 | Klenow counter inactive | HIV RT counter inconclusive
Nc1c(C(=O)NCC2CCCO2)sc2nc3c(c(-c4ccco4)c12)CC/C3=C\c1ccco1 (centres undefined)	FEN1 inhibitor 3.2µM, Pol kappa inh 0.71µM, Pol eta inh 0.71µM, Pol beta inh-1 2.8µM, WRN inhibitor 2.8µM, POLI inh 0.79µM | Pol beta inh-2 11 | Klenow counter inactive | HIV RT counter inactive
Cc1cc(C)nc(SCC(=O)c2ccc(O)c(O)c2)n1	Pol kappa inh inconclusive, Pol eta inh 16µM, Pol beta inh-1 4.5µM, POLI inh inconclusive | Pol beta inh-2 32 | Klenow counter inactive | HIV RT counter inactive | POLB inh gel 42
Cc1cc2oc(=O)cc(-c3cc4ccccc4o3)c2cc1O	Pol kappa inh inconclusive, Pol eta inh inconclusive, Pol beta inh-1 0.25µM | Pol beta inh-2 16 | Klenow counter inactive | HIV RT counter inactive
Cc1ccc(C(=O)NN2CC(O)=C(c3nc(-c4cccc([N+](=O)[O-])c4)cs3)C2=N)cc1	Pol beta inh-1 5µM, POLI inh inconclusive | Pol beta inh-2 inconclusive | Klenow counter inactive | HIV RT counter inactive
O=S(=O)(NCC(c1ccc2c(c1)OCO2)N1CCOCC1)c1ccc(Br)cc1 (centres undefined)	none (no result: Pol beta inh-1)
CC1CCN(S(=O)(=O)c2ccc(NC(=O)Cn3nnc(-c4ccccc4F)n3)cc2)CC1	Pol kappa inh inconclusive, Pol eta inh inconclusive, Pol beta inh-1 16µM, POLI inh 50µM | Pol beta inh-2 35 | Klenow counter inactive | HIV RT counter inactive
COc1ccc(CCn2c(O)cc3nn(-c4nc5ccccc5s4)c(=O)c-3c2C)cc1	FEN1 inhibitor inconclusive, Pol kappa inh 22µM, Pol eta inh 50µM, Pol beta inh-1 1.8µM, WRN inhibitor inconclusive, POLI inh inconclusive | Pol beta inh-2 inconclusive | Klenow counter inactive | HIV RT counter inactive | POLB inh gel 97
CCOC(=O)C1=C(C)N=c2s/c(=C/c3ccc(OCC(=O)O)cc3)c(=O)n2C1c1ccc(SC)cc1 (centres undefined)	Pol beta inh-1 4.5µM (no result: FEN1 inhibitor, Pol kappa inh, Pol eta inh, WRN inhibitor, POLI inh) | Pol beta inh-2 7.9 | Klenow counter inactive | HIV RT counter inactive
CCCCCCC(=O)N(O)C1CC(=O)N(c2ccc(C)cc2)C1=O (centres undefined)	POLI inh inconclusive
CC(C)OCCCn1c(=O)c2ccccc2n2c(-c3cc(Cl)ccc3O)nnc12	none (no result: WRN inhibitor)
CCOC(=O)c1cc(-c2ccc(F)cc2)n(CCC(=O)Nc2nc3ccc(OC)cc3s2)c1C	FEN1 inhibitor inconclusive (no result: WRN inhibitor)
Cc1ccc(S(=O)(=O)N2CCCC2C(=O)OCc2ccco2)cc1 (centres undefined)	Pol eta inh 32µM, Pol beta inh-1 20µM, WRN inhibitor inconclusive, POLI inh 25µM | Pol beta inh-2 32 | Klenow counter inactive | HIV RT counter inactive | POLB inh gel 51
O=C(Nc1ccc2c(c1)OCO2)C1CCN(C(=O)CSc2ncnc3ccccc23)CC1	Pol eta inh 79µM, Pol beta inh-1 20µM, POLI inh inconclusive | Pol beta inh-2 35 | Klenow counter inactive | HIV RT counter inactive | POLB inh gel 85
C=C1C(N)CC2CC1C2(C)C (centres undefined)	none (no result: FEN1 inhibitor, Pol eta inh, Pol beta inh-1, WRN inhibitor, POLI inh)
Cn1c(SCC(=O)Nc2ccc3c(c2)oc2ccccc23)nnc1-c1ccccc1	Pol beta inh-1 2.2µM, POLI inh inconclusive | Pol beta inh-2 inconclusive | Klenow counter inactive | HIV RT counter inactive | POLB inh gel inactive
O=C1CN(S(=O)(=O)c2cc(Br)ccc2Br)CCN1	none (no result: Pol beta inh-1)
CCOCCCn1c(=N)c(C(=O)NCc2ccco2)cc2c(=O)n3ccccc3nc21	none (no result: WRN inhibitor)
COc1ccc(C(=O)NCC(c2cccnc2)N2CCc3ccccc3C2)cc1OC (centres undefined)	none (no result: WRN inhibitor)
Cc1ccc(-n2nnc3c(=O)n(CC(=O)NCc4ccccc4)cnc32)cc1	Pol beta inh-1 10µM | Pol beta inh-2 inconclusive | Klenow counter inactive | HIV RT counter inactive | POLB inh gel 50
